This is part of a sample that, as a whole, favours compounds with a hit. Of some 83,000 tested, about 20% had one in any assay.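 Cells were grown in 96-well plates and exposed to the test compound at a single concentration for 48 hours; results are reported as percent growth, with values below 10 considered active.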 Values without a mark were called inactive. Active and inactive are the calls of the source.

Some test systems named below: SK-MEL-2 melanoma; SN12C renal; UO-31 renal; TK-10 renal; ACHN renal; CAKI-1 renal; CCRF-CEM leukemia; MOLT-4 leukemia; SR leukemia; RPMI-8226 leukemia; OVCAR-5 ovarian; OVCAR-4 ovarian; SK-OV-3 ovarian; IGROV1 ovarian; OVCAR-3 ovarian; HS 578T breast; NCI/ADR-RES ovarian; OVCAR-8 ovarian.
Common to all, as to test: NCI-60 one-dose screen, 48 h (100 = growth as untreated, 0 = no growth, -100 = all killed)
Holding throughout (conditions): 10 µM unless noted

`COc1cc(OC)c(C(=O)/C=C/c2ccc(C(F)(F)F)cc2)c(OC)c1`: the growth is 45.4% with SK-MEL-2 melanoma; 41.2% in the assay on SN12C renal; 56.4% in the assay with UO-31 renal; 84.6% in the assay with TK-10 renal; 60% in the assay with ACHN renal; 79.3% in the assay on CAKI-1 renal. Also, the growth was 25.9% in the assay with CCRF-CEM leukemia; 24% in the assay with MOLT-4 leukemia; 31.6% in the assay with SR leukemia; 25.3% with RPMI-8226 leukemia; 105% in the assay with OVCAR-5 ovarian; 56.5% in the assay with OVCAR-4 ovarian. Moreover, the growth in the assay on SK-OV-3 ovarian is 75.4%; with IGROV1 ovarian it was 52.1%; in the assay on OVCAR-3 ovarian, 16.9%; in the assay on HS 578T breast it was 66.2%; in the assay with NCI/ADR-RES ovarian, 46.9%.

Regarding `Cc1nc(Nc2cccnc2)sc1C(=O)/C=C/c1ccc(F)cc1`, the growth is 92.4% in the assay on SK-MEL-2 melanoma; 5.77% (active) in the assay on SN12C renal; 29.9% with UO-31 renal; 54% with TK-10 renal; 38.7% with ACHN renal; 46.2% in the assay on CAKI-1 renal. Moreover, the growth in the assay with CCRF-CEM leukemia is 1.27% (active); in the assay on MOLT-4 leukemia it was 81.7%; in the assay on SR leukemia it was 18.6%; in the assay with RPMI-8226 leukemia, 1.5% (active); with OVCAR-8 ovarian it was 21.8%; with OVCAR-4 ovarian, 63.8%. For the same compound, the growth was 29.9% with IGROV1 ovarian, 5.9% (active) in the assay with OVCAR-3 ovarian, 96.4% in the assay on HS 578T breast and 38.4% with NCI/ADR-RES ovarian.

Take `COc1cc2c(cc1OC)C1(C)N(CC2)C(=O)OC1(C)C` (centres undefined): the growth was 120% with SK-MEL-2 melanoma; 101% with SN12C renal; 91.3% in the assay with UO-31 renal; 102% in the assay with TK-10 renal; 107% in the assay on ACHN renal; 102% in the assay with CAKI-1 renal. Besides, the growth in the assay with CCRF-CEM leukemia is 106%; with MOLT-4 leukemia, -75.3% (active); with RPMI-8226 leukemia, 105%; in the assay on OVCAR-8 ovarian, 98.4%; in the assay on OVCAR-5 ovarian it was 107%; with SK-OV-3 ovarian, 107%. Besides, the growth is 109% in the assay with IGROV1 ovarian, 114% in the assay on OVCAR-3 ovarian, 98.1% in the assay with HS 578T breast and 105% in the assay on NCI/ADR-RES ovarian.

For `O=C1N=C(c2c(-c3[nH]c(=O)c4ccc(Br)cc4c3O)c(O)c3ccccc3c2O)C(=O)c2cc(Br)ccc21`, the growth in the assay with SK-MEL-2 melanoma is -14.7% (active); with SN12C renal, -75.4% (active); with UO-31 renal it was -65% (active); in the assay on TK-10 renal, -39% (active); in the assay with ACHN renal it was -54% (active); with CAKI-1 renal it was -72% (active). In addition, the growth in the assay with CCRF-CEM leukemia is 25.3%; in the assay with MOLT-4 leukemia, 31%; with SR leukemia, 20.8%; in the assay with RPMI-8226 leukemia, 6.4% (active); with OVCAR-5 ovarian it was 10.4%; in the assay with OVCAR-4 ovarian, -59.7% (active). Also, the growth in the assay with SK-OV-3 ovarian is -32.6% (active); in the assay with IGROV1 ovarian it was -55.9% (active); with OVCAR-3 ovarian, -81.5% (active); in the assay with HS 578T breast it was -21.9% (active); with NCI/ADR-RES ovarian it was -28.9% (active).

Take `COC(=O)C(CC(=O)c1ccc(-c2ccccc2)cc1)c1ccccc1` (centres undefined): the growth is 69.4% in the assay with SK-MEL-2 melanoma; 64.2% in the assay with SN12C renal; 53.8% in the assay on UO-31 renal; 68% with TK-10 renal; 41.3% in the assay on ACHN renal; 44.3% with CAKI-1 renal. Also, the growth is 49.4% in the assay on CCRF-CEM leukemia; 47.3% with MOLT-4 leukemia; 24.2% in the assay with SR leukemia; 88.3% with RPMI-8226 leukemia; 77.5% with OVCAR-8 ovarian; 84.1% with OVCAR-5 ovarian. In addition, the growth in the assay on OVCAR-4 ovarian was 71.6%; in the assay with IGROV1 ovarian it was 64.7%; in the assay on OVCAR-3 ovarian, 10.6%; with HS 578T breast it was 71.7%; with NCI/ADR-RES ovarian, 17.5%.

On to `N=C(N)c1ccc(-c2ccc(-c3ccc(Cl)cc3)o2)nc1`, for which the growth is -90.7% (active) in the assay on SK-MEL-2 melanoma; -80.7% (active) in the assay on SN12C renal; -85.8% (active) in the assay on UO-31 renal; -95.1% (active) in the assay on TK-10 renal; -91.5% (active) with ACHN renal; -85.5% (active) in the assay with CAKI-1 renal. The growth in the assay on CCRF-CEM leukemia was -57.5% (active); in the assay with MOLT-4 leukemia, 102%; with RPMI-8226 leukemia, -62.4% (active); with OVCAR-8 ovarian, -43.4% (active); with OVCAR-5 ovarian, -83.8% (active); with OVCAR-4 ovarian, -73.6% (active). The growth in the assay with SK-OV-3 ovarian was -96.7% (active); with IGROV1 ovarian it was -60.6% (active); in the assay on OVCAR-3 ovarian, -98.3% (active); in the assay with HS 578T breast, -57.2% (active); in the assay with NCI/ADR-RES ovarian, -69.7% (active).

In the case of `Nc1nc(Cl)c2c(ncn2Cc2ccc(CCl)cc2)n1`, the growth with SK-MEL-2 melanoma is 98.6%; in the assay on SN12C renal it was 93.4%; with UO-31 renal, 70.5%; with TK-10 renal it was 78.9%; in the assay with ACHN renal it was 83.3%; with CAKI-1 renal, 102%. Also, the growth with CCRF-CEM leukemia was 1.58% (active); in the assay on MOLT-4 leukemia, 103%; in the assay on SR leukemia, 83.2%; in the assay on RPMI-8226 leukemia, 33.8%; in the assay with OVCAR-8 ovarian, 49.4%; in the assay with IGROV1 ovarian, 76.5%. Moreover, the values for the growth in the assay on OVCAR-3 ovarian, with HS 578T breast and with NCI/ADR-RES ovarian were 68.3%, 94.1% and 98.4%, respectively.

On to `COc1cccc(/C=C2\SC(N3CCN(c4ccccn4)CC3)=NC2=O)c1`, for which the growth with SK-MEL-2 melanoma is 86.9%; in the assay with SN12C renal, 102%; with UO-31 renal, 84.5%; with TK-10 renal, 90.9%; with ACHN renal, 104%; in the assay with CAKI-1 renal, 104%. Moreover, the growth with CCRF-CEM leukemia was 63.4%; with MOLT-4 leukemia, 90.4%; in the assay with SR leukemia it was 89.7%; in the assay on RPMI-8226 leukemia, 85.8%; in the assay on OVCAR-8 ovarian it was 100%; in the assay with OVCAR-5 ovarian it was 113%. Besides, the growth with SK-OV-3 ovarian is 111%; with IGROV1 ovarian, 103%; in the assay on OVCAR-3 ovarian, 100%; in the assay on HS 578T breast it was 95.8%; with NCI/ADR-RES ovarian, 103%.

For `COc1cccc(-c2nc3sccn3c2-c2ccnc(NCCNS(=O)(=O)c3ccccc3)n2)c1`, the growth with SK-MEL-2 melanoma was 77.1%; with SN12C renal, 67.9%; with UO-31 renal, 37.7%; in the assay on TK-10 renal, 83%; with ACHN renal, 44.3%; with CAKI-1 renal it was 53.1%. Also, the growth in the assay with CCRF-CEM leukemia was 42.6%; in the assay on MOLT-4 leukemia, 43.2%; in the assay on SR leukemia, 70.3%; in the assay with RPMI-8226 leukemia, 49.5%; in the assay on OVCAR-8 ovarian it was 49.2%; in the assay on OVCAR-5 ovarian, 124%. The growth with SK-OV-3 ovarian was 79.9%; in the assay with IGROV1 ovarian it was 63.2%; with OVCAR-3 ovarian it was 68.3%; with HS 578T breast, 107%; in the assay with NCI/ADR-RES ovarian, 47.1%.

For the origin of these results see PubChem BioAssay (NCI).
